For some assays here: Potency and affinity values are given separately.

Common to all, as to design: scale not given: direction of the effect not stated beside the values
In test [1] the target is Protein translocase subunit SecA (Escherichia coli (strain K12)) (UniProt P10408). Put plainly: Assay to Identify E. coli SecA ATPase Inhibitors. Format: functional. The note with it: 30 µM.
The target in test [2] is T1, Ubiquitin-activating enzyme e1, putative (Leishmania donovani (strain BPK282A1)) (UniProt E9BSI1).
T1 sequence (whole entry): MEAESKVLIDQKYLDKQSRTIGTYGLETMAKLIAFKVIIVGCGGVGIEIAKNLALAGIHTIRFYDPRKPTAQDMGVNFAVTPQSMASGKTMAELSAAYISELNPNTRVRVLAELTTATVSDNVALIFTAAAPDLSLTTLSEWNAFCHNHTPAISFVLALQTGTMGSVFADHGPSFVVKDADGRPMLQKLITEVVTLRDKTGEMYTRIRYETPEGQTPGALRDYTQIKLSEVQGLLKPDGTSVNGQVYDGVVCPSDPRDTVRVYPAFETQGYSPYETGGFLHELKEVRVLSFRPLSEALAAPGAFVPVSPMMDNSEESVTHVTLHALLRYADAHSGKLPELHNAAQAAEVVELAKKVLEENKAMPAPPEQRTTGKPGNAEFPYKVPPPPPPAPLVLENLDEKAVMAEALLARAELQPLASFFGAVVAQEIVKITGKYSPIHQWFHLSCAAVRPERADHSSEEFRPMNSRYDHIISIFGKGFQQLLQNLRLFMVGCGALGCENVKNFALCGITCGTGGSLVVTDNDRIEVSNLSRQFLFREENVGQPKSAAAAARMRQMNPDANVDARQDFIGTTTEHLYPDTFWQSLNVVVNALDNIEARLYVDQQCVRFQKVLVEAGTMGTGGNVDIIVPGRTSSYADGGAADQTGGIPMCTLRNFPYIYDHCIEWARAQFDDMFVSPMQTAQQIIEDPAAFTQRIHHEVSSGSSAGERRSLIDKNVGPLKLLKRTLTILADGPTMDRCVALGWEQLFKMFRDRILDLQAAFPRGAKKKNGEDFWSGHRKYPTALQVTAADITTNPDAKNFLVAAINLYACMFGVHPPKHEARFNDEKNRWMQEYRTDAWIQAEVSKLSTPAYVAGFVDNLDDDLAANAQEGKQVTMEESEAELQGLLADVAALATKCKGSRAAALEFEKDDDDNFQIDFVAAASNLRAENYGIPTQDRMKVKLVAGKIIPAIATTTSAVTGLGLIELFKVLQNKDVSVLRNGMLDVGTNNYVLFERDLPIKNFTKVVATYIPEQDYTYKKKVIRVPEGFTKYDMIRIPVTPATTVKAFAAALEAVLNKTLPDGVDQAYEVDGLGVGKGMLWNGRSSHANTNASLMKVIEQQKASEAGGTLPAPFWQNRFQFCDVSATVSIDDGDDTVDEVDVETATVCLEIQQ
Put plainly: Leishmania donovani Ubiquitin Activating Enzyme (LdE1). Format: functional. The note with it: 30 µM.

Test [3] deals with T2, Aspartate--tRNA(Asp/Asn) ligase (Mycobacterium tuberculosis (strain ATCC 25618 / H37Rv)) (UniProt P9WFW3).
T2 sequence (whole entry): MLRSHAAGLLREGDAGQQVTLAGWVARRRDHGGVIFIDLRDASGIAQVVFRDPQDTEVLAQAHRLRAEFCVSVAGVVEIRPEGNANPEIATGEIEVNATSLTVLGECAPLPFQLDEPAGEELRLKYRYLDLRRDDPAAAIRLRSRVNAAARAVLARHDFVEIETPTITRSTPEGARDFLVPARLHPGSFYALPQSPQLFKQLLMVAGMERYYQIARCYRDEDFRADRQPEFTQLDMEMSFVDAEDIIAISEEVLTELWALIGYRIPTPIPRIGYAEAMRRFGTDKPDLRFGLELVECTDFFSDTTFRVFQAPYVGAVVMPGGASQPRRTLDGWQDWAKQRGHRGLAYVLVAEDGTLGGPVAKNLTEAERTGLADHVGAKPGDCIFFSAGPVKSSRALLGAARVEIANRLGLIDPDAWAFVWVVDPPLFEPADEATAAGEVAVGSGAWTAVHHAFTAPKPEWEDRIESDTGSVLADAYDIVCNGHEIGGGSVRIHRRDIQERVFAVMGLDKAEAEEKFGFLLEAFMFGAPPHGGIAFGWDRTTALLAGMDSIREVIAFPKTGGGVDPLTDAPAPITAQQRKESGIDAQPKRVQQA
Put plainly: Assay for Asp RNA synthetase-1 from Mycobacterium tuberculosis. The format is functional. The note with it: 30 µM.

Test [4] has as its target AMP-activated protein kinase, AMPK (Homo sapiens) (UniProt P54646+O43741+P54619+Q9UGJ0+Q9Y478+Q13131+Q9UGI9). Put plainly: AMP-dependent Kinase enzyme assay. An in vitro enzyme assay that detects ADP turnover that is directly proportional to AMPK activity. This uses naive AMPK that is activated during the assay with MK-8722. Format: functional. The note with it: 30 µM.

For test [5], the target named is Sialic acid-binding Ig-like lectin 9 (Homo sapiens) (UniProt Q9Y336). Put plainly: Hs-Siglec9 ALPHAscreen SOP 20170721. The note with it: 10 µM.
Test [6] has as its system Trypanosoma cruzi. Put plainly: Trypanosoma cruzi phosphomannomutase and mannose-1-phosphate guanylyltransferase assay. The settings on record: 10 µM. Format: functional.
Test [7] addresses T3, Arginase-2, mitochondrial (Homo sapiens) (UniProt P78540).
T3 sequence (whole entry): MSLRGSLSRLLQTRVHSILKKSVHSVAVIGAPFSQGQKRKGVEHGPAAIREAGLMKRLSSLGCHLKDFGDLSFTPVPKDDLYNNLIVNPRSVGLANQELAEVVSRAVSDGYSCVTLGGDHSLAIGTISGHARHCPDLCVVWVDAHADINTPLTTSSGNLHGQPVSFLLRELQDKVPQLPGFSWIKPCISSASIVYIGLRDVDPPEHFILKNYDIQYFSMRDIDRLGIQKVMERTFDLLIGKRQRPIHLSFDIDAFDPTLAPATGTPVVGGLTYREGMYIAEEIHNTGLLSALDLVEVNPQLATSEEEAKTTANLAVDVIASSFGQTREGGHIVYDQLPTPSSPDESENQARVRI
Put plainly: in vitro enzyme assay to detect the production of urea directly proportional to the activity of Arginase II. Note: in the data most compounds retested in dose-response had high values. Format: functional. The settings on record: 33.3 µM.

Test [8] deals with T4, Proteasome subunit beta (Trypanosoma cruzi) (UniProt O96673).
T4 sequence (whole entry): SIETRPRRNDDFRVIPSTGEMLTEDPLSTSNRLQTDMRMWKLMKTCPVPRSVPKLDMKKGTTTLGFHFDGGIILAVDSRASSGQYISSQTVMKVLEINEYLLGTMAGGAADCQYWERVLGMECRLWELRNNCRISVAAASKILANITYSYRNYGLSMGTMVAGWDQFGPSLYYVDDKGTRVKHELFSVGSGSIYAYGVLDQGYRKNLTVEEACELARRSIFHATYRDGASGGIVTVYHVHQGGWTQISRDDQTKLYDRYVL
Put plainly: Trypanosoma cruzi proteasome chymotrypsin-like activity (TcProtChymo) assay. Note: in the data most compounds retested in dose-response had high values. The format is functional. The settings on record: 9.37 µM.

For test [9], the species on record is Homo sapiens. Put plainly: To identify inhibition of the IFN signalling (Jak-Stat) pathway via expression of an eGFP reporter gene under the control of an IFN-stimulated response element (ISRE) containing MxA promoter. The format is functional. The settings on record: 30 µM. (In a reporter assay the amount or activity of a reporter protein is the signal.)
In test [10] the target is Shiga toxin 2 (Escherichia coli O157:H7) (UniProt P09385+P09386). Put plainly: E. coli 0.157:H7 Shiga Toxin SOP - stx2 screening assay. Format: functional. The settings on record: 30 µM.
Test [11] concerns the target T5, Tyrosyl-tRNA synthetase, putative (Trypanosoma cruzi (strain CL Brener)) (UniProt Q4DSP6).
T5 sequence (whole entry): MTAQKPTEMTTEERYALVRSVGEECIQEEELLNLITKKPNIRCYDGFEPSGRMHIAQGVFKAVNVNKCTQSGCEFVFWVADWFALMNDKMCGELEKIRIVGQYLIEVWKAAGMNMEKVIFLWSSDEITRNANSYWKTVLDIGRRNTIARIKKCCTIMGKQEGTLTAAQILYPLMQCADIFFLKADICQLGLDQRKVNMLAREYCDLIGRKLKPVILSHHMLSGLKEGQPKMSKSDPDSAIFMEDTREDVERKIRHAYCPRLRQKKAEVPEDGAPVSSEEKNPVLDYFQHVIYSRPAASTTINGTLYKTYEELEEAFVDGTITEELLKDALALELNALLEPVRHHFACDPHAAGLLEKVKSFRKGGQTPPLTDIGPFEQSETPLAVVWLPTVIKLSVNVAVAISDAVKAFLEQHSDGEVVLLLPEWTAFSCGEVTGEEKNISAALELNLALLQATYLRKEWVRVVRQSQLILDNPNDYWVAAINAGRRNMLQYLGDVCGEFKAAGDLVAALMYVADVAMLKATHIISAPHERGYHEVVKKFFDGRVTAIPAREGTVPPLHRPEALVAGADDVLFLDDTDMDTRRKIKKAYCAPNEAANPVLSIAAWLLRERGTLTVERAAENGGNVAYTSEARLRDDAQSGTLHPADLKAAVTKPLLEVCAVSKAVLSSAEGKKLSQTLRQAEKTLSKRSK
Put plainly: Trypanosoma cruzi tyrosyl tRNA synthetase (TcYRS) _High Tyrosine SOP. Note: in the data most compounds retested in dose-response had high values. Format: functional. The note with it: 30 µM.

Test [12] deals with T5, Tyrosyl-tRNA synthetase, putative (Trypanosoma cruzi (strain CL Brener)). Put plainly: Trypanosoma cruzi tyrosyl tRNA synthetase (TcYRS) SOP. The format is functional. The note with it: 30 µM.
Test [13] deals with Chromo domain-containing protein 1 (Saccharomyces cerevisiae (strain ATCC 204508 / S288c) (Baker's yeast)) (UniProt P32657). Put plainly: ScCHD-1 Enzyme Inhibition Assay. Note: in the data most compounds retested in dose-response had high values. The format is functional. The settings on record: 30 µM.
Chromo domain-containing protein 1 (Saccharomyces cerevisiae (strain ATCC 204508 / S288c) (Baker's yeast)), sequence (P32657 whole entry, the tested form may be a part): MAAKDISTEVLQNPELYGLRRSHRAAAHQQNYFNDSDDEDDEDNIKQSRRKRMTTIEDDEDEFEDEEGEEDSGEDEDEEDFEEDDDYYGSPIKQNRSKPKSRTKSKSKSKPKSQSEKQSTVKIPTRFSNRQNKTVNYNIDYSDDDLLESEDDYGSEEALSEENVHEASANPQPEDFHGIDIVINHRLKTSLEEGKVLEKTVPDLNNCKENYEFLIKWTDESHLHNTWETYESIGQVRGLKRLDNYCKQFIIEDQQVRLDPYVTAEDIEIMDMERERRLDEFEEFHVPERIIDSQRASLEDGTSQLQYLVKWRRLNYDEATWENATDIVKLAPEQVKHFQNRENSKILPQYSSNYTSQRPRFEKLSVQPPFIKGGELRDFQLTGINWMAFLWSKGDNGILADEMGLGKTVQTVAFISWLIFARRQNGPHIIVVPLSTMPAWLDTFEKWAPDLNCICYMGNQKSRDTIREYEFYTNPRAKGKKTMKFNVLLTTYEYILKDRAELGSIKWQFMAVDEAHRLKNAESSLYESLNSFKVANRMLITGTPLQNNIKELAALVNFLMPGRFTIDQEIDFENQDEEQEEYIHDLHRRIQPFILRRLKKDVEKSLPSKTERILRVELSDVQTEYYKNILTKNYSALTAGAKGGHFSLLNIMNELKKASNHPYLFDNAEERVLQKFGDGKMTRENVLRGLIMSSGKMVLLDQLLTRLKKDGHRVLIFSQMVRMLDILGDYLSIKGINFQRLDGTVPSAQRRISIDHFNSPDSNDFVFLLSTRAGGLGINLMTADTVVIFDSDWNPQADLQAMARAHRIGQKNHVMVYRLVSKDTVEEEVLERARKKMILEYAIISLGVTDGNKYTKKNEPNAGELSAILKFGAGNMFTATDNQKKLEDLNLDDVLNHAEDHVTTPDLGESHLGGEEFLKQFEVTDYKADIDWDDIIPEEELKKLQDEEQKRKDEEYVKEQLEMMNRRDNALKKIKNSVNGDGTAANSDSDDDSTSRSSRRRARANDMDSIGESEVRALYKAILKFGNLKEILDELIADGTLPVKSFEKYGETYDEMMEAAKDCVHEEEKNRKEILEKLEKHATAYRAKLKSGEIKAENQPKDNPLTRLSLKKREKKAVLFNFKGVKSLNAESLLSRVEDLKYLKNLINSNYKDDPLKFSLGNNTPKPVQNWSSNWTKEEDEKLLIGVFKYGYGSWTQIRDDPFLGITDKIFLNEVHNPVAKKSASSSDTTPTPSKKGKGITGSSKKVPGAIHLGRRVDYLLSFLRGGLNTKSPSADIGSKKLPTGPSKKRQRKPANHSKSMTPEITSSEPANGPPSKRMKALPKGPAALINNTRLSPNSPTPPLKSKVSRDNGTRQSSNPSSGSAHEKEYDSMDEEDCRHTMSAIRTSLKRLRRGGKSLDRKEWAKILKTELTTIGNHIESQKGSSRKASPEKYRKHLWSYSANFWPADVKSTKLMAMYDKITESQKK

Protein translocase subunit SecA (Escherichia coli (strain K12)), sequence (P10408 whole entry): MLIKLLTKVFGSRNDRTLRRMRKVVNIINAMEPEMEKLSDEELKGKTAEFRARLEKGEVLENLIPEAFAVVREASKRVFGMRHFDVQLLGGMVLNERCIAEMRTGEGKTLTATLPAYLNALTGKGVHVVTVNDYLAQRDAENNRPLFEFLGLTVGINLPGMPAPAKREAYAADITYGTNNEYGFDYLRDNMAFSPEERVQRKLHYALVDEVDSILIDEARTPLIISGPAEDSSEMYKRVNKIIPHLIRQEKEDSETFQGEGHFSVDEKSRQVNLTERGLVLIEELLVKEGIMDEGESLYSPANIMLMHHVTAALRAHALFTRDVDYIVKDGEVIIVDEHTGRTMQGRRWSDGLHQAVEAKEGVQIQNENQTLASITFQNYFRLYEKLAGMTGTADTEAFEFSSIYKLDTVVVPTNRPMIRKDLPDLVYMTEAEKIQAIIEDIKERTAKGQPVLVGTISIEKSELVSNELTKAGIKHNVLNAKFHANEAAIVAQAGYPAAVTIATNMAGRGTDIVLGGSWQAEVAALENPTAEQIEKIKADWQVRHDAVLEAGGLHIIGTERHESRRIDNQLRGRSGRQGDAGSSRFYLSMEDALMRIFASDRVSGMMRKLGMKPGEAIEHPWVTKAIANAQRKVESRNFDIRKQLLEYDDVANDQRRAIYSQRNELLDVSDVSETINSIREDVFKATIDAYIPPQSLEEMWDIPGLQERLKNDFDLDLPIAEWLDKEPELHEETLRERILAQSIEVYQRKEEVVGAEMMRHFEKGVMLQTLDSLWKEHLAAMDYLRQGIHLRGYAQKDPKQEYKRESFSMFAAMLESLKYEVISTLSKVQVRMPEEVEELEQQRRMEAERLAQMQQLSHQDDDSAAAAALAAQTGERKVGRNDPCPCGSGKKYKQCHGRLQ
Sialic acid-binding Ig-like lectin 9 (Homo sapiens), sequence (Q9Y336 whole entry): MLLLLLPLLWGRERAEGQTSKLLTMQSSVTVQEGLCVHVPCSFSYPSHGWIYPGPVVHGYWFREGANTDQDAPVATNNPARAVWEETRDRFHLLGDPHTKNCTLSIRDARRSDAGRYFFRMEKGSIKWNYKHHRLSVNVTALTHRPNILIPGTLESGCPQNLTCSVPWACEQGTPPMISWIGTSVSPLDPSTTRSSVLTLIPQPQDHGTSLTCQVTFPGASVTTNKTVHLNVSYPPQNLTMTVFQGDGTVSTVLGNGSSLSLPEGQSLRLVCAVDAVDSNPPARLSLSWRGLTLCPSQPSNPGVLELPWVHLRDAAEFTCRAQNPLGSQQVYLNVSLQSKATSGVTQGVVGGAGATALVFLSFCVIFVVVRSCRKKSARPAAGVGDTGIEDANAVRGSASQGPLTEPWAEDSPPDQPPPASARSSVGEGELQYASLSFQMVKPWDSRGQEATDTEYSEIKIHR

`NCC1(c2cccc(C(F)(F)F)c2)CCOCC1`: the Percent Effect in test [1] is -1.6%; in test [2], 5.41%; in [3], 0.69%; in [4], -16.1%; in [5] it was -3.19%; in test [6], -0.781%. Also, the Percent Effect is 25% in test [7]; 15.6% in [8]; 7.66% in test [9]; -1.62% in [10]; 7.92% in test [11]; 18.3% in [12]. For the same compound, the Percent Effect in test [13] was found to be 107%.
On to `COCCO[C@@H]1C[C@H]2CN(C(=O)c3ccc(C)nc3)CCN2C1`, for which the Percent Effect in test [1] is 0.459%; in test [2], 10.7%; in test [3] it was 6.84%; in test [4], -2.91%; in test [5], 3.06%; in test [6], -3.86%. Further, the Percent Effect in test [7] was -51.4%; in test [8], 8.89%; in test [9] it was -12.5%; in [10] it was -18.6%; in [11], 4.17%; in test [12] it was 15%. Moreover, the Percent Effect in test [13] was -6.6%.
Regarding `Cc1nc(C2(NCC(=O)NC(=O)NCc3cccs3)CCCCC2)no1`, the Percent Effect was -4.13% in test [1]; 15.8% in [2]; -4.16% in test [3]; -2.76% in test [4]; -3.65% in test [5]; 2.82% in test [6]. Besides, the Percent Effect in test [7] is -3.55%; in [8] it was -0.479%; in test [9], 7.32%; in test [10] it was 5.13%; in test [11], 2.13%; in [12], 15.6%. Besides, in test [13], the Percent Effect was -4.77%.
Turning to `Fc1cnc(N2CCO[C@H]3CN(CC4CCCC4)C[C@H]32)nc1`, the Percent Effect in test [1] is -2.09%; in test [2] it was 21.3%; in test [3], -4.57%; in [4], -6.38%; in test [5], -0.399%; in test [6] it was 3.48%. The Percent Effect in test [7] is -60%; in test [8], 3.93%; in [9] it was -7.5%; in test [10], -12.1%; in test [11], 3.12%; in test [12] it was 2.5%. The Percent Effect in test [13] was -13.4%.
Consider `c1cc(COC[C@@H]2CCC[C@@]23CNCCO3)ccn1`, for which the Percent Effect in [1] was -6.97%; in test [2] it was 8.11%; in [3], 4.08%; in [4], 91.3%; in test [5], -11.6%; in test [6], -6.94%. Moreover, the Percent Effect was -3.5% in test [7]; 10.7% in test [8]; 2.47% in test [9]; -12.9% in [10]; -3.24% in test [11]; 0% in [12]. Also, in [13], the Percent Effect was -2.52%.

The values are drawn from ChEMBL document CHEMBL3988442, “University of Dundee, Small-Polar-MMV Screening Library” (2021).
